# Experimental data taken from PubChem BioAssay AID2253 (Southern Research Specialized Biocontainment Screening …, 2010).
# Out of some 2,200 compounds screened, about 1,300 (59%) were called active. The set was probably picked from earlier hits. Only a sample is shown. Entries with a potency or affinity are not part of this list. Unmarked numbers belong to inactive results. No rule for the calls is given here.
# Assay: THP-1 cell cytotoxicity, dose response, cytotoxicity control for Salmonella PhoP regulon inhibitors, S. typhimurium screen hits (AID 2253)
# Conditions: THP-1 viability, CellTiter-Glo luminescence, 72 h; series mostly up to 50 µM; viability: at the top concentration
row,SMILES,viability
1,CCc1c(C)c2cc(Cl)c(O)c(CN3CCCCC3)c2oc1=O,100%
2,O=C(CCc1ccccc1)Nc1nc2ccc(S(=O)(=O)N3CCOCC3)cc2s1,85.6% [at 25 µM]
3,O=C(NCc1cn2ccsc2n1)Nc1ccc(Cl)cc1,81.7%
4,COc1ccccc1CNc1nc2nc(C)c(C)c(=O)n2[nH]1,95.3%
5,O=C(c1cnsn1)N1CCN(c2ccccc2)CC1,81.3%
6,O=C1CC(c2ccccc2)n2nc(NC(=O)c3ccccc3)nc2N1 (stereo unspecified),89.1%
7,Cc1nc(N2CCN(c3ccccc3)CC2)nc2c1C(=O)CC(C)C2 (stereo unspecified),91.5%
8,CCC(CC)NC(=O)COC(=O)c1ccc(OCC(=O)Nc2ccccc2OC)c(OC)c1,89.9%
9,Cc1ccc(CNC(=O)Nc2cccs2)cc1,92.3%
10,CCn1c(=O)c(=O)[nH]c2cc(C(=O)NCC3CCCCC3)ccc21,94%
11,O=C1c2ccccc2C(=O)N1c1cccc(-c2csc(Nc3ccc4c(c3)OCO4)n2)c1,98.5%
12,Oc1ccc(Nc2nc(-c3cccs3)cs2)cc1,93.4%
13,Cc1nn2c(=O)cc(CSc3nc4ccccc4[nH]3)nc2s1,97.9%
14,Cn1c(COc2ccccc2)nnc1SCc1nc2ccccc2[nH]1,95.2%
15,c1ccc2[nH]c(CSc3nccs3)nc2c1,84.4%
16,O=C1NC(=O)C(=C2CCCCCC2)S1,90.7%
17,Cc1ncoc1C(=O)Nc1cccc(Cl)c1,99.8%
18,CS(=O)(=O)c1ccc([C@@H](O)[C@@H](CF)NC(=O)C(Cl)Cl)cc1,93%
19,CC(=O)C1=C(C)Nc2ncnn2C1c1ccccc1OCc1ccccc1 (stereo unspecified),84.5%
20,O=C(c1ccccc1)c1nc2ccccc2n(CCCn2c(=O)c(C(=O)c3ccccc3)nc3ccccc32)c1=O,95%
21,COC(=O)CN1C(c2ccc(OC)cc2)=Nc2ccc(Cl)cc2C1c1ccccc1 (stereo unspecified),80.7%
22,CC[C@H]1OC(=O)[C@H](C)[C@@H](O[C@H]2C[C@@](C)(OC)[C@@H](O)[C@H](C)O2)[C@H](C)[C@@H](O[C@@H]2O[C@H](C)C[C@H](N(C)C)[C@H]2O)[C@](C)(O)C[C@@H](C)CN(C)[C@H](C)[C@@H](O)[C@]1(C)O,89.2%

row,SMILES,viability
1,CC[C@H]1OC(=O)[C@H](C)[C@@H](O[C@H]2C[C@@](C)(OC)[C@@H](O)[C@H](C)O2)[C@H](C)[C@@H](O[C@@H]2O[C@H](C)C[C@H](N(C)C)[C@H]2O)[C@](C)(O)C[C@@H](C)[C@@H]2N[C@@H](COCCOC)O[C@H]([C@H]2C)[C@]1(C)O,82.6%
2,COc1ccccc1CC(=O)N1CCN(c2ccccn2)CC1,90.4%
3,COCC(=O)N(Cc1ccco1)c1nnc(C2CCOC2)s1 (stereo unspecified),99%
4,COc1ccc(OC)c(NC(=O)c2cc3c(Cl)nc4ccccc4c3s2)c1,95.3%
5,Cc1ccc2[nH]c3c(=O)n(CCc4cnc[nH]4)cnc3c2c1,86.3%
6,C=CCNc1nnc(Cl)c2ccccc12,85.3%
7,COc1ccc(C(=O)NCCC2=CCCCC2)cc1OC,93.9%
8,O=P(Cc1cc[n+]([O-])cc1)(c1ccccc1)c1ccccc1,82.4%
9,NC(=S)c1cc2ccc(O)cc2oc1=O,87.2%
10,Cn1ncc(Br)c1C(=O)NCc1cccs1,92.8%
11,O=C(NCc1cccs1)Nc1cccs1,90.7%
12,CC(C)=CCN1CCN(Cc2ccoc2)CC1CCO (stereo unspecified),94.6%
13,COc1ccc(NC(=O)CSc2nc(C)cs2)cc1OC,93.2%
14,CSC(=NS(=O)(=O)c1ccccc1)SC,80.6% [at 25 µM]
15,CCn1nc(C(=O)NCc2ccco2)c(Cl)c1Cl,81.5%
16,O=C(NCc1ccco1)C1CC(=O)N(CCc2ccccc2)C1 (stereo unspecified),99.7%
17,O=C(CNc1ccccc1)Nc1ccc(F)cc1,87.7%
18,CCN(CC(=O)Nc1ccc(N2CCOCC2)cc1)Cc1nc2ccccc2c(=O)[nH]1,87.8%
19,Cc1c(C(c2cccc([N+](=O)[O-])c2O)c2c(C)n(C)n(-c3ccccc3)c2=O)c(=O)n(-c2ccccc2)n1C,106%
20,Cc1ccc(CNC(=O)c2cccc(S(C)(=O)=O)c2)cc1,91.7%
21,CN(C)C(=O)c1cn(N(C)c2ncc(C(F)(F)F)cc2Cl)c(=O)c2ccccc12,100%
22,CCOc1cc(C2Nc3cccc4cccc(c34)N2)ccc1O,106%

row,SMILES,viability
1,COc1cc(C2Nc3cccc4cccc(c34)N2)cc(OC)c1O,94.5%
2,NC(=O)c1ccccc1NC(=O)/C=C/C(=O)O,94%
3,COc1ccc(NC(=O)c2sccc2SCC#N)cc1,85.5%
4,COC(=O)C1(O)CC(C(C)C)=NN1C(=O)c1ccc(Cl)cc1 (stereo unspecified),87.9%
5,CCCCn1cnc2sc(-c3ccccc3)cc2c1=O,81.9%
6,CCn1cc(C(=O)O)c(=O)c2cc(F)c(N3CCNCC3)cc21,92%
7,CC(=O)Nc1ccc(C(=O)N2CCN(C(=O)c3ccco3)CC2)cc1,91.3%
8,COc1cc(OC)c(NC(=O)Nc2ccc(OC)c(OC)c2)cc1Cl,90.3%
9,CCn1cc(C(=O)O)c(=O)c2cc(F)c(N3CCN(C)CC3)cc21,100%
10,Cc1ccc(NC(=O)COc2ncnc3c(Cl)cc(Cl)cc23)cc1[N+](=O)[O-],80.3%
11,O=C1OCC(CO)(CO)N=C1NNc1ccc(Cl)c(Cl)c1,89.3%
12,COC(=O)CCC(=O)Nc1ccc(Cl)c(Cl)c1,102%
13,CC(C)Cc1oc(C(=O)O)cc1CN,97.5%
14,Cc1ccc(CNc2oc(-c3cccs3)nc2C#N)cc1,88.9% [at 25 µM]
15,CC1C(C#N)=C(N)OC2=C1C(=O)CCC2 (stereo unspecified),98.9%
16,CCCCN(CCCC)C(=O)c1cn(CC)c2cc(N3CCN(C)CC3)c(F)cc2c1=O,91.2%
17,Cc1[nH][nH]c(=O)c1C(c1ccc(O)c([N+](=O)[O-])c1)c1c(C)[nH][nH]c1=O,93.3%
18,COc1cc(CNCc2ccccn2)ccc1OCC(=O)NC(C)(C)C,95.7%
19,O=C(CN(c1ccc(F)cc1)S(=O)(=O)c1ccc2c(c1)OCCO2)NCc1cccnc1,92.6%
20,COCCn1cc(C(=O)N2CCC(C)CC2)c2c3ccccc3n(C)c2c1=O,82.2%
21,Cc1ccc(S(=O)(=O)N2CCC(C(N)=O)CC2)c(C)c1C,87.3%
22,O=C(NCc1cccs1)[C@@H]1CSC2c3ccccc3C(=O)N21 (stereo partly specified),97.5%
